Assay outcomes deposited in PubChem BioAssay by several laboratories.
Most compounds without a hit are left out; they make up all but 3% or so of the library.
PAFAH2 FP inh = PAFAH2 (human) inhibition | recombinant PAFAH2, FP-rhodamine activity probe, fluorescence polarization | inhibition, % at 3.39 µM | actives 0.99% (n = 340,000);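 active = inhibition above the mean over all tested compounds plus 3 SD, cut at about 30% in these data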;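 note: inhibitors block probe labeling of enzyme so polarization drops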
pPAFAH FP inh = pPAFAH (human) enzyme inhibition | AID 463082 | inhibition, % at 3.39 µM | actives 1.5% (n = 330,000) | recombinant pPAFAH, FP-rhodamine probe fluorescence polarization | Q13093;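 active = inhibition above the mean inhibition across the screen plus 3 SD, cut at about 25% in these data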;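 note: inhibitors block binding of the rhodamine activity-based probe so polarization drops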
Target sequence (Q13093 whole entry, looked up): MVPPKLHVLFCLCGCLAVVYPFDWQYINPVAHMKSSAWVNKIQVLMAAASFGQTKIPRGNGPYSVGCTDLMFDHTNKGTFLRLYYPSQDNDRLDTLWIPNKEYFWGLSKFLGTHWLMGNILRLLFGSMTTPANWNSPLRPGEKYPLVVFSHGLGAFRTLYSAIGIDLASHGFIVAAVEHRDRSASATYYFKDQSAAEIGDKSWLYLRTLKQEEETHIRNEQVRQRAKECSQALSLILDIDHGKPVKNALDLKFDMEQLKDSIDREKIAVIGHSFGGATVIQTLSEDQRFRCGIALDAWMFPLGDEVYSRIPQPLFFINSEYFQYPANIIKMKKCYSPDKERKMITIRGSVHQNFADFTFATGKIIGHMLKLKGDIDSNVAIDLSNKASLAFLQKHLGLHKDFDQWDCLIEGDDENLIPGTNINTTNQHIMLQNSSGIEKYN
DAGLB inhibitor = diacylglycerol lipase beta (human) inhibition | Q8NCG7 | HEK293T DAGLB membrane lysate, EnzChek fluorogenic substrate | inhibition, % at 5.17 µM | actives 0.059% (n = 340,000) | AID 504411; in the data active = inhibition above about 34%
PAFAH1B2 inh = PAFAH1B2 (human) inhibition; inhibition, % at 3.39 µM; AID 492953; recombinant PAFAH1B2, FP-rhodamine activity probe, fluorescence polarization; P68402; actives 1.2% (n = 340,000);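 active = inhibition above the mean of all tested compounds plus 3 SD, cut at about 24% in these data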
PAFAH1B3 FP inh = blocks human PAF acetylhydrolase 1B catalytic subunit 3; Q15102; recombinant PAFAH1B3, FP-rhodamine probe, fluorescence polarization; inhibition, % at 3.39 µM; actives 0.28% (n = 340,000); AID 492972;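 active = inhibition above the screen-wide average of all tested compounds plus 3 SD, cut at about 25% in these data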
ATG4B inh = ATG4B (human) cysteine protease inhibition. AID 504462. ATG4B cleavage of LC3-PLA2, NBD-HPC fluorescence, 1 h. inhibition, % at 8.33 µM. actives 0.51% (n = 340,000). Q9Y4P1; in the data active = inhibition above about 40%
PAFAH2 confirm = confirmation of human PAFAH2 inhibitors; actives 65% (n = 2,300); inhibition, % at 3.39 µM; recombinant PAFAH2, FP-rhodamine activity probe, fluorescence polarization; shares compounds with PAFAH2 FP inh;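 active = mean inhibition over three repeats above a set limit taken from the earlier primary screen, cut at about 30% in these data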;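 note: inhibitor blocks binding of rhodamine activity probe so polarization falls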
PAFAH1B3 confirm = PAFAH1B3 (human) inhibition, confirmed. AID 493032. recombinant PAFAH1B3, FP-Rh activity-based probe, fluorescence polarization. shares compounds with PAFAH1B3 FP inh. actives 30% (n = 390). inhibition, % at 3.39 µM;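 active = average inhibition over triplicate runs above the hit cutoff set in the earlier primary screen, cut at about 25% in these data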
ATG4B conf = ATG4B (human) inhibition, single-dose confirmed; shares compounds with ATG4B inh; ATG4B protease fluorescent substrate cleavage assay; inhibition, % at 8.33 µM; actives 92% (n = 320); AID 504757; in the data active = inhibition above about 39%
PLA2 counter = PLA2 (human) inhibition in ATG4B counter-screen; shares compounds with ATG4B inh; purified PLA2, NBD-C6-HPC fluorescence, 45 min; inhibition, % at 8.33 µM; actives 66% (n = 1,600); AID 588402; in the data active = inhibition above about 50%
Target sequence (P04054 whole entry, looked up): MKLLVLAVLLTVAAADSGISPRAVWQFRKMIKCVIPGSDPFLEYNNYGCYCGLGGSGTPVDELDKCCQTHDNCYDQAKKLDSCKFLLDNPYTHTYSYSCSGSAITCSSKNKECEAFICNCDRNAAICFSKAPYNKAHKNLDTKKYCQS
Large screens that a line does not name were inactive (follow-up assays come after a bar, where shown).

O=C(NC1CC1)c1cn(Cc2ccccc2)nc1-c1ccccc1	none (no result: pPAFAH FP inh)
Cn1c(O)c(/C=C2\C=c3ccccc3=NC2=O)c(=O)n(C)c1=O	none (no result: pPAFAH FP inh)
O=C(O)C(O)(c1ccc(Cl)cc1)C1(O)CCCC1 (centres undefined)	none (no result: PAFAH2 FP inh, pPAFAH FP inh, PAFAH1B2 inh, PAFAH1B3 FP inh, ATG4B inh)
Cc1cc(OCC(=O)NCC(O)c2ccccc2)c2c3c(c(=O)oc2c1)CCCC3 (centres undefined)	ATG4B inh 52.3 | PLA2 counter 55.5
C[C@]12CCC3C(CC[C@@H]4C[C@H](O)CC[C@]34C)C1CCC2=O (some centres undefined)	none
CCOC(=O)[C@@]1(C#N)C(c2ccc(Cl)c(Cl)c2)[C@H](C(N)=O)N2C=C(C(C)=O)C=C[C@H]21 (some centres undefined)	none
C[C@@H]1CN([C@@H](C)CO)C(=O)CCCn2nncc2CO[C@H]1CN(C)C(=O)Oc1ccc2ccccc2c1	none (no result: PAFAH2 FP inh, pPAFAH FP inh, PAFAH1B2 inh, PAFAH1B3 FP inh, ATG4B inh)
CCOC(=O)c1cc2c(cn1)[C@@H](CCO)NC2	none (no result: pPAFAH FP inh)
C[C@@H]1CCC2[C@@H](C)C(=O)O[C@@H]3OC4(C)CCC1[C@@]23OO4 (some centres undefined)	none (no result: PAFAH2 FP inh, DAGLB inhibitor, PAFAH1B2 inh, PAFAH1B3 FP inh)
COc1ccc(-c2nc3ccccc3c(=O)o2)cc1	PAFAH2 FP inh 78.1 | PAFAH2 confirm 70.8
Cc1ccc(Cn2cc(C=O)c(-c3ccc(C)cc3)n2)cc1	ATG4B inh 63.2 | PLA2 counter 60.0
C[C@]12CCC3C(CC[C@H]4C[C@@H](O)CC[C@]34C)C1=CC[C@@H]2O (some centres undefined)	none (no result: PAFAH2 FP inh, pPAFAH FP inh, PAFAH1B2 inh, PAFAH1B3 FP inh, ATG4B inh)
CCC1(NS(=O)(=O)c2ccc(N)cc2)C(=O)N(C)C(=O)N(C)C1=O	none (no result: pPAFAH FP inh)
COC(=O)C1=C(c2ccc(F)cc2OCc2ccccc2)C[C@@H]2CC[C@H]1N2C(=O)NCc1ccccc1Cl	ATG4B inh 42.6 | PLA2 counter 62.2
COc1ccc(-n2c(-c3ccc(C)cc3)nc3ccccc3c2=O)cc1	none
CC(C)[C@H]1C(=O)N2CCC[C@H]2[C@]2(O)O[C@](NC(=O)[C@@H]3C=C4c5cccc6[nH]cc(c56)C[C@H]4N(C)C3)(C(C)C)C(=O)N12	PAFAH1B3 FP inh 31.5 | PAFAH1B3 confirm inactive
COC(=O)C1=C(c2ccc(F)cc2F)C[C@@H]2CC[C@H]1N2C(=O)N1CCC(O)CC1	none
O=C(CN1CC(c2ccccc2)CC1=O)Nc1ccccc1 (centres undefined)	PAFAH2 FP inh 43.7 | PAFAH2 confirm inactive
CCn1nc(/C=C/c2ccccc2)nc2c(=O)n(C)c(=O)nc1-2	ATG4B inh 86.8 (no result: PAFAH2 FP inh, pPAFAH FP inh, DAGLB inhibitor, PAFAH1B2 inh, PAFAH1B3 FP inh) | ATG4B conf inactive | PLA2 counter inactive
COC(=O)C1=C(c2ccc(OCc3ccccc3)c(F)c2)C[C@@H]2CC[C@H]1N2C	none (no result: PAFAH2 FP inh, pPAFAH FP inh, PAFAH1B2 inh, PAFAH1B3 FP inh, ATG4B inh)
O=C1NC(=O)N(CCC2=CCCCC2)C(=O)/C1=C\c1cccs1	PAFAH2 FP inh 54.7 | PAFAH2 confirm 45.8
CN1[C@H]2CC[C@@H]1C(C(=O)N1CCOCC1)=C(O)C2	none
O=C(CNS(=O)(=O)c1ccc(Br)s1)N1CCC2(CC1)OCCO2	PAFAH2 FP inh 35.7 | PAFAH2 confirm inactive
Cc1ccc(/C=C2/C(=O)NC(=O)N(CCc3ccc(F)cc3)C2=O)o1	none
COc1cccc(CC(=O)N2CCN(Cc3cccc(Cl)c3)CC2)c1	none
COC1=CC2C3Cc4ccc(OC)c(O)c4C2(CCN3C)CC1=O (centres undefined)	none
COC(=O)c1nc(-c2ccc3c(n2)C(=O)C(N)=C(OC)C3=O)c(N)c(-c2ccc(OC)c(OC)c2O)c1C	PAFAH1B3 FP inh 70.3 | PAFAH1B3 confirm 66.8
Cc1cc(/C=C2/C(=O)NC(=O)N(Cc3ccco3)C2=O)c(C)n1-c1ccccc1	PAFAH2 FP inh 32.7 | PAFAH2 confirm inactive
COc1ccc(/C=C2/C(=O)N(Cc3ccco3)C(=O)N(C(C)C)C2=O)cc1	PAFAH2 FP inh 30.0 | PAFAH2 confirm inactive
FC(F)(F)c1cccc(NC2=NCCS2)c1	none (no result: PAFAH2 FP inh, pPAFAH FP inh, PAFAH1B2 inh, PAFAH1B3 FP inh, ATG4B inh)
CN1C(=O)C[N+]([O-])=C(c2ccccc2)c2cc(Cl)ccc21	none (no result: pPAFAH FP inh)
O=C(COC(=O)c1ccc(O)cc1)Nc1ccc(Cl)cc1C(=O)c1ccccc1	PAFAH2 FP inh 63.3 | PAFAH2 confirm 60.8
COc1ccc(NC(=S)N2Cc3ccccc3-n3nncc3C2)c(OC)c1	none (no result: PAFAH2 FP inh, pPAFAH FP inh, PAFAH1B2 inh, PAFAH1B3 FP inh, ATG4B inh)
CCCCn1c(NS(=O)(=O)c2ccc(C)cc2)c(C(=O)OCC)c2nc3ccccc3nc21	PAFAH1B3 FP inh 40.1 | PAFAH1B3 confirm inactive
O=C(c1cc2c(s1)-c1ccccc1OC2)N1CCC2(CC1)OCCO2	PAFAH2 FP inh 30.6 | PAFAH2 confirm inactive
CN(CC=CCN(C)P(=S)(N1CC1)N1CC1)P(=S)(N1CC1)N1CC1	none (no result: pPAFAH FP inh)
Cc1cccc(NC(=O)COC(=O)c2cc(C)n(C3CC3)c2C)c1	PAFAH2 FP inh 40.1 | PAFAH2 confirm inactive
Cc1cc(C)cc(N2C(=O)NC(=O)/C(=C\c3cccn3-c3ccccc3)C2=O)c1	PAFAH2 FP inh 46.1 | PAFAH2 confirm 33.8
COC(=O)C1=C(c2cccc(C#N)c2)C[C@@H]2CC[C@H]1N2C(=O)N1CCCCC1	none
CN(C)[C@@H]1C(=O)C(C(N)=O)=C(O)[C@@]2(O)C(=O)C3=C(O)c4c(O)cccc4[C@@](C)(O)C3C[C@@H]12 (some centres undefined)	pPAFAH FP inh 31.9, PAFAH1B3 FP inh 29.7 | PAFAH1B3 confirm inactive
COC(=O)[C@@]1(C#N)[C@@H]2C=CC(C(C)=O)=CN2[C@@H](C(N)=O)[C@@H]1c1ccc(F)cc1	none
Cc1[nH]nc2ccc(-c3cncc(OC[C@@H](N)Cc4c[nH]c5ccccc45)c3)cc12	none (no result: pPAFAH FP inh)
COc1ccc(-n2c(/C=C/c3ccc(O)cc3)nc3ccccc3c2=O)cc1	none
CC(=O)Nc1ccc(C(=O)OCC(=O)Nc2ccc(Cl)cc2C(=O)c2ccccc2)cc1	PAFAH2 FP inh 68.6 | PAFAH2 confirm 73.0
Cn1cccc1/C=C1\C(=O)NC(=O)N(Cc2ccccc2Cl)C1=O	PAFAH2 FP inh 30.5 (no result: pPAFAH FP inh) | PAFAH2 confirm inactive
CN(CC(=O)Nc1ccccc1-c1ccccc1)C1CCCCC1	ATG4B inh 73.2 | PLA2 counter 78.9
CCCNC(=O)c1c(N)n(CC2CCCO2)c2nc3ccccc3nc12 (centres undefined)	PAFAH1B3 FP inh 26.7 | PAFAH1B3 confirm inactive
O=c1c2ccccc2nc(SCC2CCCCO2)n1-c1ccccc1 (centres undefined)	ATG4B inh 49.8 | PLA2 counter inactive
